Assay outcomes as filed in PubChem.
This is a sample that favours compounds with a hit; in the whole collection about 0.83% have one here.
NR5A2 inv ag: suppresses constitutive activity of human LRH-1. inhibition, % at 3.6 µM. AID 602396. 360,000 compounds, 0.13% hits. HEK293T StAR-luciferase reporter, LRH-1 transfected, 24 h;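 active means inhibition above the mean inhibition of all tested compounds plus 3 SD, cut at about 73% in these data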
SRC2 inh: human SRC2 (NCOA2) inhibition. Q15596. HEK293 GAL4-SRC2 luciferase reporter, luminescence. inhibition, % at 9 µM. 370,000 compounds, 0.17% hits;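 active means inhibition above the mean inhibition of all tested compounds plus 3 SD, set per campaign, cut at about 52% in these data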
Gli-Sufu block: antagonists of Gli-Sufu signaling; Sufu-KO-LIGHT fibroblasts, Gli luciferase reporter luminescence; 340,000 compounds, 0.74% hits; inhibition, % at 5 µM;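 active means inhibition above about 55%, limit read from the data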
SRC1 inh: inhibits human SRC1 coactivator. Q15788. HEK293 GAL4-SRC1 luciferase reporter, luminescence. inhibition, % at 3.6 µM. 360,000 compounds, 0.12% hits. AID 588354;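 active means inhibition above the campaign mean plus 3 SD, with each screening campaign given its own cutoff, cut at about 60% in these data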
SRC3 inh: human NCOA3 inhibition; 360,000 compounds, 0.17% hits; AID 588352; HEK293 GAL4-SRC3 luciferase reporter, luminescence; inhibition, % at 3.6 µM; Q9Y6Q9;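 active means inhibition above a per-campaign cutoff, the mean of all compounds plus 3 SD, cut at about 60% in these data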;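 further: higher means less SRC3-driven luciferase light from the GAL4 reporter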
Gli antag conf: confirmation of Gli-SUFU pathway antagonists. shares compounds with Gli-Sufu block. Sufu-KO-LIGHT cells, Gli luciferase reporter, luminescence. inhibition, % at 5 µM. 2,500 compounds, 40% hits;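 active means mean inhibition at 5 µM reaching about 45%, limit read from the data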
Gli cytotox: counter-screen for Gli-SUFU antagonists: cytotoxicity. shares compounds with Gli-Sufu block. Sufu-KO-LIGHT cells cytotoxicity, ATP luminescence. cytotoxicity, % at 5 µM. 2,500 compounds, 32% hits. AID 651994;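 active means mean cytotoxicity at 5 µM above about 25%, limit read from the data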;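 further: cells exposed to compound overnight for roughly 16 to 18 hours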
Wnt3a cs: Wnt3a reporter inhibition counter-screen | AID 651995 | 2,500 compounds, 20% hits | Wnt-LIGHT cells, Wnt3a-driven luciferase reporter, luminescence | shares compounds with Gli-Sufu block | inhibition, % at 6.25 µM;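 active means mean inhibition above about 25%, limit read from the data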
A number is an active result.

CCOc1ccc(-n2c(-c3ccccc3)c[n+]3c2CCCCC3)cc1 was read as NR5A2 inv ag inactive, SRC2 inh inactive, Gli-Sufu block 86.2, SRC1 inh inactive, SRC3 inh inactive, Gli antag conf 90.0, Gli cytotox 25.4 and Wnt3a cs 40.0.
Screening COc1ccc(S(=O)(=O)Cc2ccc(C(=O)N3CCN(c4ccc(Cl)cc4)CC3)o2)cc1 returned NR5A2 inv ag inactive, SRC2 inh inactive, Gli-Sufu block inactive, SRC1 inh inactive, SRC3 inh inactive, Gli antag conf inactive, Gli cytotox inactive and Wnt3a cs inactive.
For CCC(=O)N1CCc2cc(S(=O)(=O)Nc3ccccc3C)ccc21 the results were NR5A2 inv ag inactive, SRC2 inh inactive, Gli-Sufu block inactive, SRC1 inh inactive and SRC3 inh inactive.
COc1cc(CSc2nnnn2-c2ccc(C)cc2)cc(OC)c1OC was read as NR5A2 inv ag inactive, SRC2 inh inactive, Gli-Sufu block 69, SRC1 inh inactive, SRC3 inh inactive, Gli antag conf 68, Gli cytotox 27 and Wnt3a cs 40.
CCCn1c(SCC(=O)Nc2sc(C)c(C)c2C#N)nnc1C(C)C was read as NR5A2 inv ag inactive, SRC2 inh inactive, Gli-Sufu block inactive, SRC1 inh inactive and SRC3 inh inactive.
For Cc1ccc2c(c1)N(CCC(=O)NCc1ccccn1)C(=O)CO2 the results were NR5A2 inv ag inactive, SRC2 inh inactive, Gli-Sufu block inactive, SRC1 inh inactive, SRC3 inh inactive, Gli antag conf inactive, Gli cytotox inactive and Wnt3a cs inactive.
Cc1c(/C=N/NC(=O)c2ccccc2O)c2ccccn2c1C(=O)c1ccc(F)cc1 was read as NR5A2 inv ag inactive, SRC2 inh inactive, Gli-Sufu block 79, SRC1 inh inactive, SRC3 inh inactive, Gli antag conf 71, Gli cytotox inactive and Wnt3a cs inactive.
For COc1ccc(NS(=O)(=O)c2cccc(NC(=O)c3ccc(Cl)nc3)c2)cc1 the results were NR5A2 inv ag inactive, SRC2 inh inactive, Gli-Sufu block 69, SRC1 inh inactive, SRC3 inh inactive, Gli antag conf 68, Gli cytotox 41 and Wnt3a cs inactive.
Screening C=Cc1ccc(Cn2c(=O)n(C)c(=O)c3sccc32)cc1 returned NR5A2 inv ag inactive, SRC2 inh inactive, Gli-Sufu block inactive, SRC1 inh inactive, SRC3 inh inactive, Gli antag conf inactive, Gli cytotox inactive and Wnt3a cs inactive.
CCOC(=O)N1CCN(C(=O)c2ccc3c(c2)N(Cc2cccc(Cl)c2)C(=O)c2ccccc2S3=O)CC1 (stereo not drawn) was read as NR5A2 inv ag inactive, SRC2 inh inactive, Gli-Sufu block 56, SRC1 inh inactive, SRC3 inh inactive, Gli antag conf inactive, Gli cytotox inactive and Wnt3a cs inactive.
Screening O=C(CSc1nnc(Cc2cccs2)n1-c1ccc(Cl)cc1)Nc1ccc(OCc2ccccc2)cc1 returned SRC2 inh inactive.
O=C(Nc1ccc2ccccc2c1)NC1CCCCN(Cc2ccc(Cl)cc2)C1=O (stereo not drawn) was read as SRC2 inh inactive.
Screening CCCCCc1ccc(NC(=O)OCCCN2CCC3(CCC(c4ccccc4)CC3)C2=O)cc1 (stereo not drawn) returned SRC2 inh inactive.
`COCCCNC(=O)C[C@H]1C[C@@]2(C(=O)OC)C(=C[C@H](C(C)C)O[C@@H]2C2CC2)N(Cc2ccc(Cl)cc2Cl)C1=O` gave SRC2 inh inactive.
For COc1ccc(C(CNC(=O)c2cc(S(=O)(=O)N3CCN(c4ccccc4)CC3)ccc2Cl)N(C)C)cc1 (stereo not drawn) the results were NR5A2 inv ag inactive, SRC2 inh inactive, Gli-Sufu block 68, SRC1 inh inactive, SRC3 inh inactive, Gli antag conf inactive, Gli cytotox inactive and Wnt3a cs inactive.
`O=C(c1ccc(=O)[nH]n1)N1CCN(S(=O)(=O)c2ccc3ccccc3c2)CC1` gave NR5A2 inv ag inactive, SRC2 inh inactive, Gli-Sufu block 63.5, SRC1 inh inactive, SRC3 inh inactive, Gli antag conf inactive, Gli cytotox inactive and Wnt3a cs inactive.
`COc1ccc(CCCC(=O)O)c(C)c1` gave NR5A2 inv ag inactive, SRC2 inh inactive, Gli-Sufu block 95, SRC1 inh inactive, SRC3 inh inactive, Gli antag conf inactive, Gli cytotox inactive and Wnt3a cs inactive.
For O=C(N/N=C\c1c(O)ccc2ccccc12)c1ccc(Cn2cccn2)o1 the results were NR5A2 inv ag inactive, SRC2 inh inactive, Gli-Sufu block 58, SRC1 inh inactive, SRC3 inh inactive, Gli antag conf 69, Gli cytotox 26 and Wnt3a cs 59.
`CC(=O)c1ccc(-n2cc(-c3ccc(C(C)(C)C)cc3)[n+]3c2SCCC3)cc1` gave NR5A2 inv ag inactive, SRC2 inh inactive, Gli-Sufu block 73, SRC1 inh inactive, SRC3 inh inactive, Gli antag conf 65, Gli cytotox inactive and Wnt3a cs inactive.
C=CCNC(=O)N1CCC(c2nc3ccc(Cl)cc3[nH]2)CC1 was read as SRC2 inh inactive.
Screening COc1ccc(/C=N/Nc2cc(C)nc3c(C)cccc23)cc1 returned NR5A2 inv ag inactive, SRC2 inh inactive, Gli-Sufu block inactive, SRC1 inh inactive and SRC3 inh inactive.
`CN(CCCNC(=O)c1nn(C)c2c1CS(=O)(=O)c1ccccc1-2)Cc1ccccc1` gave NR5A2 inv ag inactive, SRC2 inh inactive, Gli-Sufu block inactive, SRC1 inh inactive and SRC3 inh inactive.
`COc1ccc(C(=O)O[C@@H]2CCC[C@@]3(C(=O)N(Cc4ccccc4)c4ccccc43)[C@H]2NC(=O)CCc2ccccc2)cc1OC` gave SRC2 inh inactive.
Screening CCC(C(=O)NCCC(C)C)n1ccc2cc(S(=O)(=O)N3CCCCC3)ccc21 (stereo not drawn) returned NR5A2 inv ag inactive, Gli-Sufu block 67, SRC1 inh inactive, SRC3 inh inactive, Gli antag conf inactive, Gli cytotox inactive and Wnt3a cs inactive.
For Cc1ccc(S(=O)(=O)N2CCN(C(=O)c3ccc(S(=O)(=O)N4CCCC4)cc3)CC2)cc1 the results were NR5A2 inv ag inactive, SRC2 inh inactive, Gli-Sufu block 57, SRC1 inh inactive, SRC3 inh inactive, Gli antag conf inactive, Gli cytotox inactive and Wnt3a cs inactive.
For Cc1cc(C[n+]2cc(Br)ccc2N)c2ncccc2c1 the results were NR5A2 inv ag inactive, SRC2 inh inactive, Gli-Sufu block inactive, SRC1 inh inactive, SRC3 inh inactive, Gli antag conf 53, Gli cytotox 34 and Wnt3a cs inactive.
`CC1=C(C(N)=O)C(c2ccccn2)n2nc(SCc3ccccc3Cl)nc2N1` (stereo not drawn) gave NR5A2 inv ag inactive, SRC2 inh inactive, Gli-Sufu block inactive, SRC1 inh inactive and SRC3 inh inactive.
